Bioassay records: PubChem BioAssay, The Scripps Research Institute Molecular Screening Center
FBW7 activator: FBW7 E3 ligase activators, primary screen, biochemical, AlphaScreen, human. hit rate 0.13% among 650,000. normalized activity (activation), % at 26.1 µM. AlphaScreen FBW7–phospho-cyclin E peptide binding, activator screen. AID 1259310, 2017. F-box/WD repeat-containing protein 7 (Homo sapiens), Q969H0; in the data active means normalized activity above about 1.9%;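 further: purified mutant Fbw7 with reduced substrate affinity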
Target sequence (Q969H0 whole entry, looked up): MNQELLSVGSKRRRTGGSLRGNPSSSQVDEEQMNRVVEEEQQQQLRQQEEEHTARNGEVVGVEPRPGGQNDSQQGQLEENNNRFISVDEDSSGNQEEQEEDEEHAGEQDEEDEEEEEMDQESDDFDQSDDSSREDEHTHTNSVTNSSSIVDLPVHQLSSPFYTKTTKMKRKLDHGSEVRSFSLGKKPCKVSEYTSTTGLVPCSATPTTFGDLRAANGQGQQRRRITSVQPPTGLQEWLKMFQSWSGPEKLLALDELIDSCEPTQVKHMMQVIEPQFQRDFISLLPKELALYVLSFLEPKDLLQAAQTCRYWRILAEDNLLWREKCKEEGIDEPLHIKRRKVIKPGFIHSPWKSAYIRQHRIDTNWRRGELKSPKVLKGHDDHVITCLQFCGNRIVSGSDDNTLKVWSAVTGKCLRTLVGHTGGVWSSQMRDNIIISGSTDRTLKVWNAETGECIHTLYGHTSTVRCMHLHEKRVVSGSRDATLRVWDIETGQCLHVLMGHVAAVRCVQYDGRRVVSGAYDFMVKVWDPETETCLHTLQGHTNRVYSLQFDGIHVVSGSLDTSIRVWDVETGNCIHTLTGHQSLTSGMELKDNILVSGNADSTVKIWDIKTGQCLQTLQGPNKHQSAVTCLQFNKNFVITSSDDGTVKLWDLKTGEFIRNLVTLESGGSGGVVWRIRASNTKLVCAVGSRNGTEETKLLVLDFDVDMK
MITF inh: MITF inhibitors, primary screen, biochemical, AlphaScreen, human; inhibition, % at 2.6 µM; hit rate 0.91% among 650,000; AlphaScreen MITF homodimerization, bead proximity signal; Microphthalmia-associated transcription factor (Homo sapiens), O75030; AID 1259374, 2018; in the data active means inhibition above about 50%
TEAD-YAP block: TEAD-YAP interaction inhibition, primary screen, TEAD-YAP interaction inhibitor project, luminescence, HEK-TIYL cells | TEAD-Gal4/YAP UAS-luciferase luminescence | inhibition, % at 9.12 µM | hit rate 1.4% among 640,000 | AID 1259422, 2018; in the data active means inhibition above about 32%
GPR151 activ: activators of human GPR151, primary screen, cell-based, PathHunter beta-arrestin, luminescence | G-protein coupled receptor 151 (Homo sapiens), Q8TDV0 | PathHunter beta-arrestin GPR151 cells | activation, % at 11.2 µM | hit rate 1% among 650,000; in the data active means activation above about 4.9%
Each line names hits and unclear results; the compound was inactive in the other large screens; ! = a repeat was not active. The list is not random: actives were taken first. Their share in the collection is about 3.4%.

CCOc1ccccc1OCCC(=O)Nc1ccc(OC)cc1	none
CN(Cc1cscn1)C(=O)C1CC12CCN(Cc1cccc3ccccc13)CC2 (centres undefined)	none
O=C(c1ccccc1-c1ccccc1)N1CCN(c2ccccn2)CC1	TEAD-YAP block 52.0
CC(=O)Nc1ccc2nc(-c3cc(C)ccc3C)[nH]c2c1	TEAD-YAP block 46
C=CCc1ccccc1OCC(=O)N/N=C/c1ccccc1	TEAD-YAP block 50.8
COc1cc(/C=C2/C(=O)ON=C2c2ccccc2)cc(OC)c1OC	MITF inh 56.4
CCCN(C(=O)COc1ccccc1C)c1c(N)n(Cc2ccccc2)c(=O)[nH]c1=O	none
COc1ccc(CNc2ccnc3c(-c4ccc(OC)nc4)cnn23)cc1	none
O=C1/C(=C/c2cccnc2)SC(=S)N1Cc1cccnc1	TEAD-YAP block 33
Cc1ccc(CN2CCN(C/C=C/C(C)C)CC2CCO)o1 (centres undefined)	none
CC(=O)Nc1ccc(Nc2nc(Nc3cnccn3)nc3c2ncn3C(C)C)cc1	TEAD-YAP block 41
N[C@@H](Cc1ccc(O)c(O)c1)C(=O)O	MITF inh 79!
COc1ccc(CCNc2nc(Nc3cccnc3)nc3c2ncn3-c2ccccc2)cc1	TEAD-YAP block 37
COCCNC(=O)CSc1cc(Cl)nc(Cl)c1	none
CCC(c1nnnn1CCOC)N(Cc1cc2ccc(OC)cc2[nH]c1=O)C1CCCC1 (centres undefined)	TEAD-YAP block 58
CN(C)CCNC(=O)c1ccc(S(=O)(=O)c2ccc(Br)cc2)c([N+](=O)[O-])c1	TEAD-YAP block 55
COc1ccc(-c2cnc3ccc(N[C@H](CO)C(C)C)nn23)c(OC)c1	FBW7 activator 2.0
COCC(=O)Nc1cnn(-c2ccc(C(=O)NCCCCN3CCCCCC3)cc2)c1	none
O=C(Nc1ccc(S(=O)(=O)NC23CC4CC(CC(C4)C2)C3)cc1)C1CCCO1 (centres undefined)	none
Cc1ccc2nc(-c3ccc(O)cc3)[nH]c2c1	TEAD-YAP block 44
COc1ccc2ccccc2c1/C=C1\SC(=Nc2ccc(C)cc2)NC1=O	TEAD-YAP block 53
CCN1/C(=C/C(C)=C/c2sc3ccccc3[n+]2CCO)Sc2ccccc21	TEAD-YAP block 39
O=C1NC(=S)N/C1=C/c1ccc2c(c1)OCO2	TEAD-YAP block 36
COc1ccc(CC(=O)Nc2ccc(C)c(C)c2)cc1OC	none
O=C(Cn1nnc(-c2ccccc2)n1)N/N=C/c1ccc(O)c(O)c1O	MITF inh 66
Cc1nc2c(-c3ccc(Cl)cc3)c(C)nn2c(N)c1-c1ccccc1	TEAD-YAP block 34
CC(=O)Nc1ccc(Nc2nc(Nc3ccccn3)nc3c2ncn3-c2ccccc2)cc1	TEAD-YAP block 56
COc1ccc(Nc2ccnc3c(-c4ccc(N)cc4)cnn23)cn1	TEAD-YAP block 37.4
N#CCSc1ccc2nnc(-c3ccncc3)n2n1	TEAD-YAP block 40
C=CCN1C(=O)/C(=C\c2ccc(-c3ccc(C(=O)O)cc3)o2)C(=O)NC1=S	none
CCc1cc(=O)[nH]c(NC2CCN(S(=O)(=O)c3cccc([N+](=O)[O-])c3)CC2)n1	none
CC(C)c1cc(NCCN(C)C)n2ncc(-c3ccccc3)c2n1	none
CC(=O)c1ccc(NC(=O)c2ccc(Br)o2)cc1	none
CCN(CC)c1ccc2cc(-c3ccccn3)c(=O)oc2c1	FBW7 activator 2.7, TEAD-YAP block 93
COc1ccc(C2CC(=O)C3=C(C2)NC(C)=C(C(=O)OC2CCCCC2)C3c2ccc(F)cc2)cc1OC (centres undefined)	none
COc1cc(Br)cc(CO)c1OC	none
O=C(N/N=C/c1cc([N+](=O)[O-])ccc1O)c1cccnc1	MITF inh 99
CC1CCCCN1CC(=O)Nc1ccccc1C(N)=O (centres undefined)	none
Cc1nc(NC(=O)CCC2CCCC2)sc1C	none
COc1cc(Nc2nc3c(Nc4ccccc4)ncnc3n2C(C)C)cc(OC)c1OC	TEAD-YAP block 38
CCC(C)O/N=C1\C(=O)N(c2ccccc2)c2ccccc21 (centres undefined)	none
CCN(CC)S(=O)(=O)c1ccc(N=Nc2c(O)[nH]c(=O)[nH]c2=O)cc1	none
CCOC(=O)N1CCN(S(=O)(=O)c2ccc(C(=O)Nc3ccc(F)cc3)cc2)CC1	TEAD-YAP block 41
C/C(CC(=O)Nc1ccccc1C(F)(F)F)=N\NC(=O)c1ccccc1	none
Cc1cc(S(=O)(=O)N(C)C2CCCCC2)ccc1-n1cnnn1	TEAD-YAP block 52
CCC(=O)C(C#N)c1nnc(-c2ccccc2)s1 (centres undefined)	TEAD-YAP block 37
Cc1nnc2sc(-c3ccc(NC(=O)C(C)(C)C)cc3)nn12	TEAD-YAP block 39.7
COC(=O)c1ccc(NC(=O)c2cc(OC)c(OC)c(OC)c2)cc1	TEAD-YAP block 59
Cc1nc(C)n(-c2ccc(Nc3ncc(F)c(-c4cc(F)cc(N5CCN(C)CC5)c4)n3)cc2)n1	TEAD-YAP block 64
Clc1ccc(CSc2nnnn2-c2ccccc2)cc1	none
O=C(Cn1ncc2c(=O)oc3ccccc3c21)NCCOC1C2CC3CC(C2)CC1C3 (centres undefined)	none
OCCNc1nccn2c(-c3ccccc3CO)cnc12	FBW7 activator 2.1
COc1cc(C(=O)/C=C/Nc2ccc(O)cc2C)cc(OC)c1OC	none
CCN(CC)c1ccc(/C=N/NC(=O)c2cccnc2)c(O)c1	TEAD-YAP block 70
O=C(N/N=C/c1cccc(O)c1)C1C2CCCCC21 (centres undefined)	TEAD-YAP block 60
COc1ccccc1NC(c1cccnc1)c1ccc2cccnc2c1O (centres undefined)	MITF inh 76
CCOC(=O)c1nnn(-c2nonc2N)c1CSc1nc2ccc(OCC)cc2[nH]1	none
Cc1ccc(N=Cc2c(O)n(Cc3ccccc3Cl)c(=O)[nH]c2=O)c(C)c1	none
COc1ccc2cc3c(N)[nH]nc3nc2c1	TEAD-YAP block 80
Cc1ccc(S(=O)(=O)n2cnc3cc(C)c(C)cc32)cc1	none
COc1ccc(C2C=C(c3ccc(F)cc3)Nc3ncnn32)cc1OC (centres undefined)	none
c1ccc(Nc2nc(Nc3ccccc3)nc(Oc3ccccc3)n2)cc1	none
CC(C)(C)P(=NC(=S)NCCCO)(N1CCCCCC1)N1CCCCCC1	TEAD-YAP block 73
CCN(CC)CC(O)CN1CCN(c2ccc(OC)cc2)CC1 (centres undefined)	MITF inh 55
CCc1ccc(NC(=O)CCS(=O)(=O)c2ccc(C)cc2)cc1	none
CN(Cc1ccccc1)c1nnc(NC(=O)NCc2ccccc2)s1	TEAD-YAP block 47
COc1ccc(-n2ncc3c(N4CCOCC4)ncnc32)cc1	TEAD-YAP block 91
NC(=O)C1CCN(CC(=O)Nc2c3c(nc4ccccc24)CCC3)CC1	none
O=C1CC2c3ccccc3C1C1C(=O)N(c3ccc([N+](=O)[O-])cc3)C(=O)C21 (centres undefined)	none
CNC(=O)c1ncccc1Nc1cc(Nc2ccc3c(c2)CCC(=O)N3)ncc1C(F)(F)F	TEAD-YAP block 35
Nc1ccc(C(=O)N/N=C2\CCCc3ccccc32)cc1	none
c1ccc2[nH]c(-c3nc4ccccc4o3)nc2c1	TEAD-YAP block 84
CCOC1(OCC)N=C(N)C2(C#N)C(c3cccc(Br)c3)C12C#N (centres undefined)	none
Nc1cccc(-c2nc(NCCCN3CCCC3=O)c3ncn(CCN4CCCC4=O)c3n2)c1	none
